# Source: PubChem (National Center for Advancing Translational Sciences (NCATS))
# KB-V1 MDR tox: qHTS assay for MDR1-selective chemotherapeutics: Primary screen using the drug-selected MDR subline cells KB-V1 | Potency, µM (doses to about 46.1 µM), most hits filed as cytotoxic | 3.4% of 400,000 active | KB-V1 MDR cells viability, CellTiter-Glo, 72 h; note: nearly all actives have a fitted effect of over 60% in size
#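 Potencies derive from concentration-effect curves fitted to normalized luminescence (CellTiter-Glo) of KB-V1 cells treated for 72 h at 37 degrees C in phenol-red-free DMEM containing 10% FBS.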
# HT1080 IDH1KD tx: qHTS for induction of synthetic lethality in tumor cells producing 2HG: qHTS for the HT-1080-IDH1KD cell line. Potency, µM (doses to about 46.1 µM), for the others: at the top dose activity, negative = toxicity, usual class: cytotoxic. AID 686971, 2013. 2% of 360,000 active. HT-1080 IDH1 knockdown viability, ATP luminescence, 48 h;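 note: 0% = DMSO wells and -100% = cell-free medium wells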
#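 Using the IDH1-knockdown HT-1080 line run in the same batch and compound series as the NT line, viability after 48 h at 37 °C was determined by CellTiter-Glo luminescence and expressed as % activity.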
# HT1080-NT tox: qHTS for induction of synthetic lethality in tumor cells producing 2HG: qHTS for the HT-1080-NT fibrosarcoma cell line. HT-1080-NT fibrosarcoma viability, CellTiter-Glo ATP luminescence, 48 h. Potency, µM (doses to about 46.1 µM), inactives show at the highest dose activity, negative = less viability, most hits filed as cytotoxic. 1.6% of 360,000 active;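 note: NT is the 2HG producing partner of a matched IDH1 knockdown line; 0% = DMSO-treated cells and -100% = media-only wells without cells; nearly all actives have a fitted effect of over 55% in size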
#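 Fibrosarcoma NT cells, 750 per well in 5% FBS RPMI, were exposed to compound for 48 hours. Viability: CellTiter-Glo luminescence.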
# DT40 TDP1 no CPT: qHTS for Inhibitors of human tyrosyl-DNA phosphodiesterase 1 (TDP1): qHTS in cells in absence of CPT; DT40 Tdp1-/- hTDP1 cells, no CPT, ATP luminescence, 48 h; Potency, µM (doses to about 46.2 µM), without a hit: top-dose activity change, negative = growth inhibition, actives largely listed as inhibitors; 15% of 420,000 active; AID 686978, 2013; note: nearly all actives have a fitted effect of over 55% in size
#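 Growth of hTDP1-complemented DT40 Tdp1-knockout cells is measured by ATP luminescence after at least 48 hr compound exposure at 37 °C, with DMSO substituting for the 20 nM CPT used in the parallel screen.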
# TDP1 cell CPT: qHTS for Inhibitors of human tyrosyl-DNA phosphodiesterase 1 (TDP1): qHTS in cells in presence of CPT | 12% of 420,000 active | Potency, µM (highest dose often 46.2 µM), inactives show at the top dose activity change, negative = growth inhibition, hits mostly inhibitors | chicken DT40 Tdp1-/-;hTDP1 cells + 20 nM CPT, ATP luminescence, 48 h; note: nearly all actives have a fitted effect of over 55% in size
#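 Chicken DT40 Tdp1-/- cells stably complemented with human TDP1 were seeded at 400 cells/well in medium containing 20 nM camptothecin, exposed to pin-transferred compounds, and grown at 37 °C for at least 48 hr. Viability was read as ATP luminescence.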
# KB-3-1 tox: qHTS assay for MDR1-selective chemotherapeutics: Primary screen using the parental adenocarcinoma cell KB-3-1 | KB-3-1 viability, CellTiter-Glo ATP luminescence, 72 h | Potency, µM (top dose mostly 46.1 µM), usual class: cytotoxic | 1.4% of 400,000 active; note: nearly all actives have a fitted effect of over 60% in size
#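 Using CellTiter-Glo luminescence, growth of non-resistant KB-3-1 adenocarcinoma cells is assessed 72 h after pin-tool compound addition at 37 °C. Normalized responses across the concentration series yield fitted curves.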
# An asterisk follows results filed as active; i = inactive; ? = inconclusive; nt = no result shown; [ ] = remark or other dose. Hits are enriched below; roughly 19% of the tested compounds scored in any of these assays. Calls come from the whole dose curve; as a rule, active = well fitted curve in the direction sought with a large enough effect; inconclusive = small, poorly fitted or top-dose-only effect, or another doubt; inactive = no such curve, though single readings can be large; an effect the other way counts as inactive or inconclusive. Unless noted, % is set by controls: 0 for no effect and ±100 for the full control effect; potency is the fitted concentration of half-maximal effect.
SMILES,KB-V1 MDR tox,HT1080 IDH1KD tx,HT1080-NT tox,DT40 TDP1 no CPT,TDP1 cell CPT,KB-3-1 tox
O=C(COc1ccc(Br)cc1)NNC(=O)c1ccc(-n2cncn2)c([N+](=O)[O-])c1,i,-2%,-1%,16µM*,?,i
COc1cccc(C(=O)NCCc2csc(-c3cccc(F)c3)n2)c1OC,i,nt,nt,?,?,i
Cn1c(-c2ccccc2)cc(=O)cc1-c1ccccc1,i,-2%,0%,-18%,-8%,i
O=C(NC1CCC(O)CC1)c1ccc(NS(=O)(=O)c2cccc([N+](=O)[O-])c2)cc1 (stereo not drawn),?,8%,3%,1%,-25%,i
Cc1nc(N2CCN(S(=O)(=O)c3ccccc3)CC2)c2cc(-c3ccccc3)sc2n1,i,16%,12%,?,15µM*,i
CCCCCn1c(=N)n(CC(O)COc2cccc(C)c2)c2ccccc21 (stereo not drawn),?,nt,nt,2.1µM*,2.9µM*,i
O=C(NCCOCCO)C(=O)Nc1c2c(nn1-c1ccc(F)cc1)CSC2,i,nt,nt,1%,7%,i
COc1ccc(CC(=O)Nc2nc(-c3ccc(OC)c(OC)c3)cs2)cc1OC,?,-29%,?,21µM*,?,i
CCOC(=O)N1CCN(C(=O)CCCn2nc(C)c3sc4ccccc4c3c2=O)CC1,?,7%,19%,26µM*,?,i
CC1CCN(C(c2cccs2)c2nnnn2Cc2ccccc2)CC1 (stereo not drawn),15µM*,-24%,-18%,?,?,?
CCOC(=O)Cn1c(=O)cc(-c2ccccc2)c2c(C)nn(C)c21,i,nt,nt,?,?,i
COC(=O)C1=C(C#N)NC(C)=C(C(=O)OC(C)C)C1c1cccc([N+](=O)[O-])c1 (stereo not drawn),nt,nt,nt,19µM*,30µM*,nt
COc1cc2c(C(=O)N3CCN(c4cccc(C(F)(F)F)c4)CC3)cn(CC(C)C)c(=O)c2cc1OC,?,nt,nt,18µM*,16µM*,i
C[C@@H]1CN([C@@H](C)CO)C(=O)CCCn2nncc2CO[C@H]1CN(C)Cc1ccccc1C(F)(F)F,?,4%,4%,?,18µM*,i
CC1(C)CC(NCc2ccc3c(c2)OCO3)CCO1 (stereo not drawn),i,-3%,1%,-9%,2%,i
COc1ccc(S(=O)(=O)N2CCCCC2)cc1NC(=O)CNc1ccccc1C(C)=O,?,-1%,-6%,?,23µM*,i
COc1ccc(C(C)(O)c2nc(-c3ccc(F)c(Cl)c3)cs2)cc1 (stereo not drawn),i,?,?,?,?,i
O=C(NCc1ccccc1)C(=O)Nc1c2c(nn1-c1ccc(F)cc1)CSC2,i,nt,nt,16µM*,?,i
CCCCN1CC(COCc2ccccc2)Oc2cccc(Oc3ccc(F)cc3)c2S1(=O)=O (stereo not drawn),i,4%,0%,?,?,i
COc1ccc(C(=O)N=c2sc3c(C)ccc(OC)c3n2C)cc1OC,18µM*,9%,9%,5.8µM*,5.2µM*,?
Cc1c(Cl)cccc1NC(=O)CCS(=O)(=O)c1ccc2c(c1)CC(=O)N2C,i,nt,nt,-20%,-18%,i
